# Measurements published in PubChem BioAssay (Tox21).
# Several values for one entry are separate records, joined by “and”; a condition that tells them apart may be missing. Equal values may be shown once. Inconclusive results are not listed. Entries that show only a call come without a potency. More than one record can exist for a structure, and the calls need not agree. Activity calls are given as the source filed them. Unless noted, the call rests on the fitted dose curve; in most records, active means well fitted curve in the direction sought with a large enough effect in the repeat runs; inconclusive means weak or mixed curves; inactive means no such curve, though single readings can be large; an effect the other way counts as inactive or inconclusive.
# Key:
# [1] = qHTS assay to identify small molecule antagonists of the estrogen related receptor (ERR) signaling pathway from Tox21 library - cell viability counter screen (AID 1224834); further: nearly all actives have a fitted effect of over 30% in size; further: potency means the concentration at half of the fitted maximal effect
# Outline: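 CellTiter-Fluor fluorescence, read after 30 min at 37 C, measures viability of ERR cells. Cells plated at 2,000/well and incubated 6 h before pin-tool compound addition, then exposed 17.5 hours at 37 C.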
# [2] = target: Luciferin 4-monooxygenase (Photinus pyralis) (UniProt P08659); assay: qHTS assay to identify small molecule inhibitors of firefly luciferase (AID 1224835); further: nearly all actives have a fitted effect of over 25% in size; further: potency means the concentration at half of the fitted maximal effect
# Sequence of Luciferin 4-monooxygenase (Photinus pyralis) (P08659 whole entry, looked up): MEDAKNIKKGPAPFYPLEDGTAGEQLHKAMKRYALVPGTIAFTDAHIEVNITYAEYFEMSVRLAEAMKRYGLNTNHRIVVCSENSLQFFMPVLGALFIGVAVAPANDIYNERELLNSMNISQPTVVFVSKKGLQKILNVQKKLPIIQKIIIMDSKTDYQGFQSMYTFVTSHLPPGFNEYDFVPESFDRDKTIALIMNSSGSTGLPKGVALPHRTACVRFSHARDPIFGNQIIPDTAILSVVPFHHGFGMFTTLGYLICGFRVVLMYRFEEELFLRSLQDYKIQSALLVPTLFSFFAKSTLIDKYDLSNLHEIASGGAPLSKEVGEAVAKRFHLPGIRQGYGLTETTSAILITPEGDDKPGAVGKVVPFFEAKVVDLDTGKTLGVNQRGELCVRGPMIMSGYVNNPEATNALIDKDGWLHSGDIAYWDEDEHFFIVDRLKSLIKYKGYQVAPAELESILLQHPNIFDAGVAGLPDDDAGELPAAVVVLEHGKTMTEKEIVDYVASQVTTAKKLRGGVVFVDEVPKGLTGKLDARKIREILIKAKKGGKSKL
# Outline: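 Biochemical qHTS: compounds run as interplate titrations against purified firefly enzyme, with D-luciferin and ATP each at its KM concentration. Light output recorded by CCD imaging.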
# [3] = qHTS assay to identify small molecule agonists of the constitutive androstane receptor (CAR) signaling pathway - cell viability counter screen (AID 1224836); further: nearly all actives have a fitted effect of over 45% in size; further: potency means the concentration at half of the fitted maximal effect
# Outline: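 Cells were seeded and incubated 4 hrs. Compounds were added across 15 concentrations together with PK11195 at 0.75 uM final. Plates were incubated 23 hrs at 37 C. CellTiter-Fluor was added and fluorescence measured.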
# [4] = qHTS assay to identify small molecule antagonists of the constitutive androstane receptor (CAR) signaling pathway - cell viability counter screen (AID 1224837); further: nearly all actives have a fitted effect of over 45% in size; further: potency means the concentration at half of the fitted maximal effect
# Outline: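 Cytotoxicity counter-screen: CellTiter-Fluor fluorescence after 23 h compound exposure (15-point qHTS) in double-stable HepG2-CYP2B6-hCAR cells, with 50 nM CITCO added.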
# [5] = qHTS assay to identify small molecule antagonists of the estrogen related receptor signaling pathway with the pleiotropic PPARgamma coactivator (PGC) from Tox21 10K library - cell viability counter screen (AID 1224840; active means well fitted cell-killing curve with a large enough effect in the repeat runs, not every such curve was filed as active; further: nearly all actives have a fitted effect of over 40% in size; further: potency means the concentration at half of the fitted maximal effect)
# Outline: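 Counter-screen for cytotoxicity: after 17.5 h compound exposure at 37 C, CellTiter-Fluor reagent added to PGC/ERR cells for 30 min and fluorescence read. Cells were seeded at 2,000 per well 6 h before dosing.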
# [6] = target: Thyrotropin receptor (Homo sapiens) (UniProt P16473); assay: qHTS assay to identify small molecule agonists of the thyroid stimulating hormone receptor (TSHR) signaling pathway (AID 1224843; calls by dose curve; further: nearly all actives have a fitted effect of over 45% in size; further: potency means the concentration at half of the fitted maximal effect)
# Sequence of Thyrotropin receptor (Homo sapiens) (P16473 whole entry, looked up): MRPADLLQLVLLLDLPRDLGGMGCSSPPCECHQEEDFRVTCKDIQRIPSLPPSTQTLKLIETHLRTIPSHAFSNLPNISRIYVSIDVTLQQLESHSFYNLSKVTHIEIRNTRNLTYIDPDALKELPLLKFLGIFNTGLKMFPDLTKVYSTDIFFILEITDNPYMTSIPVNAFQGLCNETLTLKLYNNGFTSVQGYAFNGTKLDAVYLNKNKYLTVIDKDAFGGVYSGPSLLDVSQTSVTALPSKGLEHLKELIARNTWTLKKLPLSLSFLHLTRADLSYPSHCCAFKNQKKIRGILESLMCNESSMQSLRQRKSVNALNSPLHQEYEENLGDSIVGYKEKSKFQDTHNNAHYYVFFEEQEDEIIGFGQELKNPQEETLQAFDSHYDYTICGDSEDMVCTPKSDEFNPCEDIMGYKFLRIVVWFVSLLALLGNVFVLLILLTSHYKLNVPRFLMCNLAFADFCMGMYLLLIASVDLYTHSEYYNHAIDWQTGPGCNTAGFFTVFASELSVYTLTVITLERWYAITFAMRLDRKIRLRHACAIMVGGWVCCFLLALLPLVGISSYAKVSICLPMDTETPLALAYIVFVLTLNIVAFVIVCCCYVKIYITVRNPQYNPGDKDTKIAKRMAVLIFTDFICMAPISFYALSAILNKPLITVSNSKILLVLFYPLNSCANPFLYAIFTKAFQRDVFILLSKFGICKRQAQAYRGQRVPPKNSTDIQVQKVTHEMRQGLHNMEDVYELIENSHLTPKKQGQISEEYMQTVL
# Outline: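 HEK293/TSHR, 800 cells/well; cpd 30 min RT; add cAMP-d2 + anti-cAMP-cryptate, 1 h RT; fluorescence read on plate reader. 15-pt titration, n=3.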
# [7] = target: Nuclear receptor subfamily 1 group I member 3 (Homo sapiens) (UniProt Q14994); assay: qHTS assay to identify small molecule antagonists of the constitutive androstane receptor (CAR) signaling pathway (AID 1224838);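 further: HepG2 cells stably expressing hCAR with CYP2B6 luciferase reporter stimulated by CITCO; nearly all actives have a fitted effect of over 40% in size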; further: potency means the concentration at half of the fitted maximal effect
# Sequence of Nuclear receptor subfamily 1 group I member 3 (Homo sapiens) (Q14994 whole entry, looked up): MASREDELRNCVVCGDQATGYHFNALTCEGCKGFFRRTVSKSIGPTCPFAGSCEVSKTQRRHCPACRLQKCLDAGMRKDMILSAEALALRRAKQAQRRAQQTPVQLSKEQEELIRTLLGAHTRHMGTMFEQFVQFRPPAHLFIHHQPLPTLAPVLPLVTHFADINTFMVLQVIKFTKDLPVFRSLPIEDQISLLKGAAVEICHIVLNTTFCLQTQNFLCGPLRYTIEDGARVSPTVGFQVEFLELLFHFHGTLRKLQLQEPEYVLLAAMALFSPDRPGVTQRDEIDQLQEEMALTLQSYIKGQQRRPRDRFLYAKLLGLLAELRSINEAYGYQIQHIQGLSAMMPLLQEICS
# Outline: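 Antagonism measured as luciferase signal (ONE-Glo, 30 min, room temperature) in CAR-stimulated cells: HepG2-CYP2B6-hCAR double-stable line exposed 24 hr at 37 C to compound in a 15-point series plus 50 nM CITCO.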
# [8] = target: Nuclear receptor subfamily 1 group I member 3 (Homo sapiens) (UniProt Q14994); assay: qHTS assay to identify small molecule agonists of the constitutive androstane receptor (CAR) signaling pathway (AID 1224839); further: nearly all actives have a fitted effect of over 15% in size; further: potency means the concentration at half of the fitted maximal effect
# Outline: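 Cells were plated and incubated 4 hrs, then dosed with compounds at 15 concentrations. PK11195 was added to 0.75 uM final. After 24 hrs at 37 C, luciferase luminescence was measured.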
# [9] = qHTS assay to identify small molecule antagonists of the estrogen related receptor signaling pathway with the pleiotropic PPARgamma coactivator (PGC) from Tox21 10K library (AID 1224841; call rule not given here; further: actives are mostly falling curves and most rising ones were filed inactive; nearly all actives have a fitted effect of over 50% in size; further: potency means the concentration at half of the fitted maximal effect)
# Outline: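 Luminescence (One-Glo, 30 min at room temperature) after 18 h compound treatment at 37 C of PGC/ERR reporter cells plated at 2,000 cells/well and settled 6 h beforehand.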
# [10] = qHTS assay to identify small molecule agonists of the estrogen related receptor signaling pathway with the pleiotropic PPARgamma coactivator (PGC) from Tox21 10K library (AID 1224842); further: nearly all actives have a fitted effect of over 15% in size
# Outline: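 PGC/ERR reporter cell line, 2,000 cells per well, incubated 6 h at 37 C before 23 nL compound in DMSO was added. After 18 h at 37 C, One-Glo luminescence read following 30 min at room temperature.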
SMILES,Potency [1],Potency [2],Potency [3],Potency [4],Potency [5],Potency [6],Potency [7],Potency [8],Potency [9],Potency [10]
CCCCCCCCCCCOC(=O)c1ccccc1C(=O)OCCCCCCCCCCC,inactive,inactive,inactive,inactive,inactive,inactive,–,–,–,–
COP(=S)(OC)Oc1ccc([N+](=O)[O-])cc1,–,–,inactive,inactive,–,inactive,inactive,inactive,–,–
O=C(Nc1ccc(Br)cc1)c1cc(Br)cc(Br)c1O,inactive and 19.3 µM (active) and 10.6 µM (active),3.98 µM (active) and 5.03 µM (active) and 6.92 µM (active),27.2 µM (active) and 16.8 µM (active),–,inactive and 21.1 µM (active),inactive,–,–,13.6 µM (active) and 13.7 µM (active) and inactive,inactive
c1cc(OCC2CO2)ccc1Cc1ccc(OCC2CO2)cc1 (configuration not stated),–,inactive,inactive,inactive,inactive,inactive,–,inactive,–,–
Cc1ccc2c(c1N)C(=O)c1ccccc1C2=O,30.3 µM (active),3.95 µM (active) and 5.64 µM (active),–,–,inactive,inactive,inactive,4.28 µM (active) and 7.7 µM (active),inactive,–
Nc1ccc(Cl)cc1N,inactive,13.1 µM (active) and 7.1 µM (active),4.33 µM (active),6.86 µM (active),inactive,inactive,–,–,inactive,–
NC(=S)Nc1ccccc1,22 µM (active) and inactive,inactive,inactive,inactive,inactive,inactive,–,–,–,–
Nc1ccc(-c2ccc(N)c(N)c2)cc1N,48.4 µM (active),35.5 µM (active),inactive,inactive,–,inactive,–,–,–,–
Oc1cc(Cl)ccc1Oc1ccc(Cl)cc1Cl,24.9 µM (active) and 29.8 µM (active),inactive,–,–,24.9 µM (active),–,55.8 µM (active) and inactive,inactive,33.2 µM (active),inactive
C[C@]12CCC(=O)C[C@@H]1CC[C@@H]1[C@@H]2CC[C@]2(C)[C@@H](O)CC[C@@H]12,48 µM (active) and inactive,–,inactive,inactive,inactive,–,–,–,–,–
Oc1cc(Cl)c(Cl)cc1Cl,inactive,inactive,inactive,inactive,inactive,inactive,–,–,–,–
Clc1nc(Cl)nc(Cl)n1,inactive,–,inactive,inactive,inactive,–,inactive,inactive,–,–
c1ccc(P(c2ccccc2)c2ccccc2)cc1,inactive,inactive,inactive,inactive,inactive,inactive,–,–,–,–
O=C(CCl)c1ccccc1,inactive,inactive,inactive,inactive,inactive,69.6 µM (active),–,–,–,–
Cc1cc(C)cc(C)c1,inactive,inactive,inactive,inactive,inactive,inactive,–,–,–,–
O=C(O)C(F)(F)C(F)(F)C(F)(F)C(F)(F)C(F)(F)C(F)(F)C(F)(F)F,inactive,inactive,inactive,inactive,inactive,inactive,–,–,–,–
CCCCN(CCCC)N=O,inactive,inactive,inactive,inactive,inactive,inactive,–,–,–,–
N[C@@H](Cc1ccc(N(CCCl)CCCl)cc1)C(=O)O,inactive,–,inactive,inactive,inactive,inactive,–,–,–,–
O=Cc1ccco1,inactive,inactive,inactive,inactive,inactive,inactive,–,–,inactive,–

SMILES,Potency [1],Potency [2],Potency [3],Potency [4],Potency [5],Potency [6],Potency [7],Potency [8],Potency [9],Potency [10]
O=P(Oc1ccccc1)(Oc1ccccc1)Oc1ccccc1,–,inactive,inactive,inactive,inactive,12.1 µM (active) and 9.69 µM (active),inactive,21.6 µM (active) and 19.3 µM (active),13.6 µM (active),–
S=C1NCCN1,inactive,–,inactive,inactive,inactive,1.69 µM (active) and inactive,–,–,–,–
Oc1cc(Cl)ccc1Cl,inactive,inactive,inactive,inactive,inactive,inactive,–,–,–,–
CCN(CC)C(=O)/C(Cl)=C(\C)OP(=O)(OC)OC,inactive,inactive,inactive,inactive,inactive,inactive,–,–,–,–
c1ccc(-c2cccc(-c3ccccc3)c2)cc1,inactive,9.03 µM (active) and 7.96 µM (active),inactive,inactive,inactive,inactive,–,–,–,–
NNC(=S)NN,–,inactive,inactive,inactive,–,inactive,–,–,62.8 µM (active) and 61.1 µM (active),–
Cc1ccc(N)c(N)c1,–,15.9 µM (active) and 2.52 µM (active),inactive,inactive,inactive,inactive,–,27.4 µM (active) and 24.3 µM (active),–,–
OCC(O)CO,inactive,inactive,inactive,inactive,inactive,inactive,–,–,inactive,–
CCCCCc1cc(O)cc(O)c1,54.5 µM (active),63.6 µM (active) and 39.9 µM (active),inactive,–,inactive and 48.6 µM (active),inactive,–,54.5 µM (active),–,–
CN(C)c1ccc(C(=O)c2ccc(N(C)C)cc2)cc1,inactive and 9.69 µM (active),35.2 µM (active) and 10 µM (active),–,inactive,inactive,–,inactive,1.93 µM (active),–,–
C#CCOS(=O)OC1CCCCC1Oc1ccc(C(C)(C)C)cc1 (configuration not stated),4.33 µM (active),–,–,–,inactive,12.2 µM (active) and 24.3 µM (active),inactive,inactive and 5.45 µM (active),3.86 µM (active) and 3.06 µM (active),–
CCC(C)c1cc([N+](=O)[O-])cc([N+](=O)[O-])c1O (configuration not stated),inactive and 19.3 µM (active),inactive,–,–,inactive and 17.2 µM (active),inactive,–,inactive,inactive and 10.9 µM (active),–
CCc1cccc(CC)c1N(COC)C(=O)CCl,–,inactive,inactive,inactive,inactive,inactive,–,18.7 µM (active) and 19.3 µM (active),–,–
COc1ccc(C(CN(C)C)C2(O)CCCCC2)cc1 (configuration not stated),inactive,inactive,inactive,inactive,inactive,inactive,–,–,–,–
CC(C)(c1cc(Cl)c(O)c(Cl)c1)c1cc(Cl)c(O)c(Cl)c1,inactive,inactive,inactive,inactive,inactive,inactive,–,–,inactive,–
CC(C)NC(C)C,inactive,inactive,inactive,inactive,inactive,inactive,–,–,–,–
CCN(N=O)C(N)=O,inactive,inactive,inactive,inactive,inactive,inactive,–,–,–,–
CCOC(=S)S,inactive,–,inactive,32.6 µM (active),–,inactive,24.3 µM (active) and 36.6 µM (active),inactive,inactive,–
CCOCN(C(=O)CCl)c1c(C)cccc1CC,–,inactive,inactive,inactive,inactive,8.15 µM (active) and inactive,–,18.3 µM (active) and 15.4 µM (active),36.4 µM (active) and 13.7 µM (active),–
